# Experimental data from PubChem BioAssay (Tox21).
# Several values for one entry are separate records, joined by “and”; a condition that tells them apart may be missing. Equal entries are not always repeated. Results filed as inconclusive are left out. Entries that show only a call come without a potency. More than one record can exist for a structure, and the calls need not agree. Activity calls are given as the source filed them. Unless noted, calls follow the shape of the dose curve; as a rule, active = well fitted curve in the direction sought with a large enough effect in the repeat runs; inconclusive = weak or mixed curves; inactive = no such curve, though single readings can be large; an effect the other way counts as inactive or inconclusive.
# Columns and labels:
# [1] = biological target: Luciferin 4-monooxygenase (Photinus pyralis) (UniProt P08659); test: qHTS assay to identify small molecule inhibitors of firefly luciferase (AID 1224835); also: nearly all actives have a fitted effect of over 25% in size; also: potency is read from the fitted curve at half-maximal effect
# Luciferin 4-monooxygenase (Photinus pyralis), sequence (P08659 whole entry, looked up): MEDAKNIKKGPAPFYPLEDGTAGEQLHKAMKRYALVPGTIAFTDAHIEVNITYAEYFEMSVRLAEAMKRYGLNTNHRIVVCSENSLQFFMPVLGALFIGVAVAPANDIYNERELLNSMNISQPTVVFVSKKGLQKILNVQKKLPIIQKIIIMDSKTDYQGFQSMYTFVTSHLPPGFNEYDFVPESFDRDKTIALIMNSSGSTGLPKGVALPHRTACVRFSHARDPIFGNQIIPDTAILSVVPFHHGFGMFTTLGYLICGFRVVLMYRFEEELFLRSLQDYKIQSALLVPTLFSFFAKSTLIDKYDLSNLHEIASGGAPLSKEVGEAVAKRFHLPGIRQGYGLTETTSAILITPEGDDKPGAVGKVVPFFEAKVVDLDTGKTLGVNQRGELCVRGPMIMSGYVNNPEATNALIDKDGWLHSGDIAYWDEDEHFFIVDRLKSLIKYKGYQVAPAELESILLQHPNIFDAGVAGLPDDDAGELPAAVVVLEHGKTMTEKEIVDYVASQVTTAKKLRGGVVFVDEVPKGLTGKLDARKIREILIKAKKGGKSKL
# In short: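 Inhibition of purified Photinus luciferase is measured by luminescence. Substrate levels (D-luciferin, ATP) sit at their KM values. Each compound is tested in a concentration series.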
# [2] = qHTS assay to identify small molecule agonists of the constitutive androstane receptor (CAR) signaling pathway - cell viability counter screen (AID 1224836); also: nearly all actives have a fitted effect of over 45% in size; also: potency is read from the fitted curve at half-maximal effect; as to viability change, negative = cytotoxic: series mostly up to about 92 µM
# In short: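 HepG2 cells stably carrying hCAR and a CYP2B6-2.2kb reporter; 15-concentration compounds plus PK11195 (final 0.75 uM), 23 hr at 37 C/5% CO2. Viability read by CellTiter-Fluor fluorescence.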
# [3] = qHTS assay to identify small molecule antagonists of the constitutive androstane receptor (CAR) signaling pathway - cell viability counter screen (AID 1224837); also: nearly all actives have a fitted effect of over 45% in size; also: potency is read from the fitted curve at half-maximal effect
# In short: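 Viability was measured with CellTiter-Fluor in a HepG2 line carrying stably transfected hCAR and a CYP2B6-2.2kb construct. Cells were exposed for 23 hr at 37 C to 15 compound concentrations with 50 nM CITCO as agonist.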
# [4] = biological target: Nuclear receptor subfamily 1 group I member 3 (Homo sapiens) (UniProt Q14994); test: qHTS assay to identify small molecule antagonists of the constitutive androstane receptor (CAR) signaling pathway (AID 1224838);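 also: HepG2 cells stably expressing hCAR with CYP2B6 luciferase reporter stimulated by CITCO; nearly all actives have a fitted effect of over 40% in size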; also: potency is read from the fitted curve at half-maximal effect
# Nuclear receptor subfamily 1 group I member 3 (Homo sapiens), sequence (Q14994 whole entry, looked up): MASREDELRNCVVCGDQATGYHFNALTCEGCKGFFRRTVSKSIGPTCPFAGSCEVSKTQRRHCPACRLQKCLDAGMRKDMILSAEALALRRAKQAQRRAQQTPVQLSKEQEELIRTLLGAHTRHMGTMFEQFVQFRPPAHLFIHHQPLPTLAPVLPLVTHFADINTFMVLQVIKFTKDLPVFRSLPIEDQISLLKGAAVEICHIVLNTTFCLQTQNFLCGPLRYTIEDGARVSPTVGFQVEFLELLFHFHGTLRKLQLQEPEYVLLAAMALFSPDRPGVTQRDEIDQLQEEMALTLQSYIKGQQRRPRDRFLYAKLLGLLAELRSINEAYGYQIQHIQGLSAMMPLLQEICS
# In short: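 Antagonist mode used CITCO at a final 50 nM to activate CAR in human hepatoma HepG2 cells carrying stable hCAR and a 2.2 kb CYP2B6 promoter-luciferase construct. Compounds were tested at 15 concentrations over 24 h, with luminescence as the end point.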
# [5] = biological target: Nuclear receptor subfamily 1 group I member 3 (Homo sapiens) (UniProt Q14994); test: qHTS assay to identify small molecule agonists of the constitutive androstane receptor (CAR) signaling pathway (AID 1224839); also: nearly all actives have a fitted effect of over 15% in size; also: potency is read from the fitted curve at half-maximal effect
# In short: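 HepG2 cells stably co-transfected with hCAR and a CYP2B6-2.2kb luciferase reporter; compounds at 15 concentrations with 0.75 uM PK11195 present. After 24 hr at 37 C, luciferase read by ONE-Glo luminescence.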
# [6] = qHTS assay to identify small molecule antagonists of the estrogen related receptor signaling pathway with the pleiotropic PPARgamma coactivator (PGC) from Tox21 10K library - cell viability counter screen (AID 1224840; active = well fitted cell-killing curve with a large enough effect in the repeat runs, not every such curve was filed as active; also: nearly all actives have a fitted effect of over 40% in size; also: potency is read from the fitted curve at half-maximal effect)
# In short: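 Multiplexed viability counter screen in the PGC/ERR cell line: cells treated with DMSO-dissolved compounds for 17.5 hours at 37 C, then viability measured as CellTiter-Fluor fluorescence.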
# [7] = biological target: Thyrotropin receptor (Homo sapiens) (UniProt P16473); test: qHTS assay to identify small molecule agonists of the thyroid stimulating hormone receptor (TSHR) signaling pathway (AID 1224843; calls by dose curve; also: nearly all actives have a fitted effect of over 45% in size)
# Thyrotropin receptor (Homo sapiens), sequence (P16473 whole entry, looked up): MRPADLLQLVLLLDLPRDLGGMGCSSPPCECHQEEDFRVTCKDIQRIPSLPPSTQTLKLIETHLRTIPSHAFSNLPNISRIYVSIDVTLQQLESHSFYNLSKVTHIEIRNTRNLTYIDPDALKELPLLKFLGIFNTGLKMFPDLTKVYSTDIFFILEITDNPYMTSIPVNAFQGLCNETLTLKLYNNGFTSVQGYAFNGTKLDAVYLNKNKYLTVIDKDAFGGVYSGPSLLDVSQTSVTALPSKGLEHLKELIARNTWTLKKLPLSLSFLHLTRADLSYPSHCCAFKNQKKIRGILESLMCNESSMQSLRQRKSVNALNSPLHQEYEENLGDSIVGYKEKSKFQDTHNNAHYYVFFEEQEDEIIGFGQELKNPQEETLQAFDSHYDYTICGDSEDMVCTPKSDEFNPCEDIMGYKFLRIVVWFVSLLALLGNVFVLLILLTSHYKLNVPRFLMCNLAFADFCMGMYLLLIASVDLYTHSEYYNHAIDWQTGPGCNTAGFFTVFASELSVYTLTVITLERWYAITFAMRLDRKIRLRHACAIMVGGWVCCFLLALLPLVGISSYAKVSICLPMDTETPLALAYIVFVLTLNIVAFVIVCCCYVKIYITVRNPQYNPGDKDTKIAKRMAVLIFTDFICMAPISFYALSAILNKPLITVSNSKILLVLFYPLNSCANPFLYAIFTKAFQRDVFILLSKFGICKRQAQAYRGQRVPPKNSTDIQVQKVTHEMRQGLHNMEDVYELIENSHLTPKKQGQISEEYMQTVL
# In short: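 A cell-based cAMP HTRF format was run in TSHR-transfected HEK293 cells, 800 per well. Treatment: 30 min, room temperature. Detection: 1 h with labelled cAMP and anti-cAMP cryptate. Concentration-response over 15 points, three replicates.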
# [8] = qHTS assay to identify small molecule agonists of the hypoxia (HIF-1) signaling pathway - cell viability counter screen (AID 1224844; calls by dose curve; also: nearly all actives have a fitted effect of over 50% in size; also: potency is read from the fitted curve at half-maximal effect)
# In short: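 Cytotoxicity was measured in parallel with the HRE-driven beta-lactamase readout: after 17 hrs of compound exposure at 37C, HRE-bla ME-180 cells received CellTiter-Glo and luminescence was recorded 30 min later.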
# [9] = qHTS assay to identify small molecule antagonists of the estrogen related receptor signaling pathway with the pleiotropic PPARgamma coactivator (PGC) from Tox21 10K library (AID 1224841; call rule not given here; also: series mostly up to about 92 µM; actives are mostly falling curves and most rising ones were filed inactive; nearly all actives have a fitted effect of over 50% in size)
# In short: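 Steps: plate 2,000 PGC/ERR cells per well; incubate 6 h at 37 C with 5% CO2; transfer compounds from DMSO stocks by pin tool; incubate 18 h at 37 C; add One-Glo; measure luminescence 30 min later.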
# [10] = qHTS assay to identify small molecule agonists of the estrogen related receptor signaling pathway with the pleiotropic PPARgamma coactivator (PGC) from Tox21 10K library (AID 1224842); also: nearly all actives have a fitted effect of over 15% in size
# In short: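 Luminescence from One-Glo (30 min, room temperature) measured after PGC/ERR cells had 18 h at 37 C with pinned compound (23 nL in DMSO). Cells had been seeded at 2,000 per well and pre-incubated 6 h.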
SMILES,Potency [1],Potency [2],Potency [3],Potency [4],Potency [5],Potency [6],Potency [7],Potency [8],Potency [9],Potency [10],"viability change, negative = cytotoxic [6]"
CCC(Cc1c(I)cc(I)c(N)c1I)C(=O)O (centres undefined),inactive,inactive,inactive,inactive,47 µM (active),inactive,inactive,42.3 µM (active) and 15.1 µM (active),,,
CC1(C)OC(=O)NC1=O,inactive,inactive,inactive,inactive,inactive,inactive,inactive,inactive,inactive,inactive,
OC[C@H]1O[C@@H]2O[C@H]3[C@H](O)[C@@H](O)[C@@H](O[C@H]4[C@H](O)[C@@H](O)[C@@H](O[C@H]5[C@H](O)[C@@H](O)[C@@H](O[C@H]6[C@H](O)[C@@H](O)[C@@H](O[C@H]7[C@H](O)[C@@H](O)[C@@H](O[C@H]1[C@H](O)[C@H]2O)O[C@@H]7CO)O[C@@H]6CO)O[C@@H]5CO)O[C@@H]4CO)O[C@@H]3CO,inactive,inactive,inactive,inactive,inactive,inactive,inactive,inactive,,,
C=CCOC(=O)C(=C)C,inactive,inactive,inactive,inactive,inactive,inactive,inactive,inactive,inactive,inactive,
CC(C)(C)c1cccc(C(C)(C)C)c1O,inactive,inactive,inactive,inactive,inactive,inactive,inactive,53.7 µM (active) and inactive,,,
CCCCCC=O,inactive,inactive,inactive,inactive,inactive,inactive,inactive,inactive,inactive,inactive,
c1ccc2c(c1)ccc1ncccc12,62.8 µM (active) and 35.6 µM (active),inactive,inactive,inactive,54.1 µM (active) and 48.6 µM (active),inactive,inactive,inactive,inactive,inactive,
CC(=O)[C@H]1CC[C@H]2[C@@H]3CC=C4C[C@@H](O)CC[C@]4(C)[C@H]3CC[C@]12C,inactive,inactive,inactive,inactive,inactive,inactive,inactive,inactive,inactive,inactive,
COCCOCCOCCO,inactive,inactive,inactive,inactive,inactive,inactive,inactive,inactive,inactive,inactive,
Cc1ccc(C(C)(C)C)c(O)c1,inactive,inactive,inactive,59.1 µM (active),inactive,inactive,,inactive,inactive,inactive,
O=[Se](O)O,inactive,43.3 µM (active),48.6 µM (active),61.2 µM (active) and 3.3 µM (active),inactive,30.7 µM (active),inactive,inactive,,,-29.3% [at 19 µM] (inactive)
CCCCCCCCCCCCCO,82.5 µM (active),inactive,inactive,inactive,inactive,inactive,,inactive,inactive,inactive,
C[C@]12CC[C@@H]3c4ccc(O)cc4CC[C@H]3[C@@H]1CC[C@@H]2O,39.8 µM (active) and 79.6 µM (active),inactive,inactive,inactive,9.67 µM (active) and 10.9 µM (active),inactive,,inactive,,inactive,
CN(Cc1cnc2nc(N)nc(N)c2n1)c1ccc(C(=O)N[C@@H](CCC(=O)O)C(=O)O)cc1,inactive,inactive,inactive,48.6 nM (active) and 75 nM (active),inactive,inactive,inactive,inactive,,,
Oc1c(Cl)ccc(Cl)c1Cl,inactive,inactive,inactive,inactive,inactive,inactive,,inactive,inactive,inactive,
CC(=O)O[C@]1(C(C)=O)CC[C@H]2[C@@H]3C=C(Cl)C4=CC(=O)CC[C@]4(C)[C@H]3CC[C@@]21C,inactive,inactive,inactive,inactive,inactive,inactive,inactive,inactive,,,
CC(C)(Oc1ccc(Cl)cc1)C(=O)O,inactive,inactive,inactive,inactive,inactive,inactive,inactive,inactive,,,
CCCOCCO,inactive,inactive,inactive,inactive,inactive,inactive,inactive,inactive,,,
CCc1cccc2c3c([nH]c12)C(CC)(CC(=O)O)OCC3 (centres undefined),inactive,inactive,inactive,inactive,inactive,inactive,inactive,inactive,,,
CC(=O)Nc1ccc2c(c1)Cc1cc(NC(C)=O)ccc1-2,inactive,inactive,inactive,inactive,inactive and 7.7 µM (active),inactive,inactive,inactive,,,
NCCS(=O)(=O)O,41.5 µM (active) and inactive,inactive,inactive,inactive,,inactive,inactive,inactive,,,
COc1ccc(C(=O)c2ccccc2O)c(O)c1,inactive,inactive,inactive,inactive,,inactive,inactive,inactive,inactive,inactive,
CCOC(=O)C(C)Oc1ccc(Oc2cnc3cc(Cl)ccc3n2)cc1 (centres undefined),inactive,inactive,inactive,inactive,inactive,inactive,,inactive,,,
